40 molecules from PubChem BioAssay can be followed below.

Unmarked numbers belong to inactive results. Cut-off read from the data, not from the text of the source: active = inhibition above about 36%; inactive = the rest.

Broadly, the inhibition is the relative decrease from the control value, in per cent.

For this assay, the system named is transactivating tegument protein VP16 (Human herpesvirus 1). The assay is described as follows: compounds suppressing VP16-driven luciferase signal – cell-based, luminescence, single concentration, counter-screen for SRC2 inhibitor project (AID 652007). Conditions: cell-based VP16 transactivation luciferase reporter, at 8.9 µM, stronger effect = higher value.
For the molecule `CCc1ccc(C(=O)Nc2nc3ccccc3[nH]2)cc1`, the inhibition was -1%.
For the molecule `Cc1c(CCC(=O)N2CCC(C(=O)O)CC2)c(=O)oc2cc3oc4c(c3cc12)CCCC4`, the inhibition was 33.6%.
The value for `Nc1nc(-c2ccccc2)c(N=Nc2cccnc2)s1` was 5.71%.
For the molecule `O=C(O)CCCc1ccc2c(c1)CCc1ccccc1-2`, the inhibition is 29.6%.
In the case of `Cc1ccccc1CS(=O)(=O)c1ccc(C(=O)N2CCOCC2)cc1[N+](=O)[O-]`, the inhibition is 14.6%.
Regarding `CC(C)(c1ccc(O)cc1)c1ccc(O)c(C(=O)O)c1`, the inhibition was -8.08%.
On to `Nc1nonc1-n1nnc(C(=O)N/N=C/c2ccccc2Br)c1CN1CCCC1`, for which the inhibition was -7.5%.
Take `COC(=O)c1ccc2c(=O)[nH]c(COC(=O)c3[nH]c(C)c(C(C)=O)c3C)nc2c1`: the inhibition is -18.3%.
In the case of `CC(C)=CCC[C@@]1(C(=O)O)[C@H]2CC=C(CO)[C@@H]1CC/C(C)=C/CC/C(C)=C/C2` it was 14.6%; in that of `NNC(=O)COc1ccc(-c2nccc(-c3ccc(F)cc3)n2)cc1`, -14.6%; in that of `COCCNC(=O)CN(C(=O)c1ccc(N2CCCC2)nc1)c1ccc(F)c(Cl)c1`, -5.77%.
Consider `COc1ccc(-c2nnn(CC(=O)N(Cc3cccs3)C(C)C(=O)NCCC(C)C)n2)cc1OC` (stereo not given), for which the inhibition is -10.9%.
As to `NC(=S)N1OC[C@@H]2COc3ccc4ccccc4c3[C@@H]21`, the inhibition was 2.09%.
In the case of `O=C(N/N=C\c1cc(Br)c(Br)o1)C1COc2ccccc2O1` (stereo not given), the inhibition is -16.1%.
For `Cc1ccc(C)c(NS(=O)(=O)c2cc(C(=O)NCCSC3CCCCC3)ccc2C)c1`, the inhibition was -17.6%.
The value for `COc1cc(Cn2c3ccc(NC(=O)CC(C)c4ccccc4)cc3c(=O)n2C)ccc1F` (stereo not given) was -0.16%; that for `COc1ccc(C)cc1Nc1n[n+](-c2ccccc2)c(-c2c(Cl)cccc2Cl)s1` was 19.4%.
Turning to `CCOC(=O)C(C(=O)OCC)C(Nc1cccc(Br)c1)c1ccccc1` (stereo not given), the inhibition was 8.47%.
For `CC(=O)c1ccc(OCCCC(=O)N2CCN(S(=O)(=O)c3ccc(C)cc3C)CC2)cc1`, the inhibition is 7.87%.
In the case of `Cc1nc2cc(-c3ccccc3)sc2c(=O)n1N`, the inhibition was 22.3%.
On to `Cc1cc(OCC(=O)Nc2ccncc2)cc(C)c1Cl`, for which the inhibition is 4.55%.
The value for `Cc1cccc(N(Cc2ccccc2)C(=O)CCl)c1` was 15%; that for `COc1ccc(C(=O)c2ccc(CC(=O)O)s2)cc1` was 29.4%; that for `CCS(=O)(=O)c1cc([N+](=O)[O-])c(Sc2ccccc2NC(C)=O)s1` was -21%.
For `COc1ccc(C(=O)NC2CC3CCCC(C2)N3CC(C)C)cc1` (stereo not given), the inhibition is 2.31%.
On to `c1ccc(CCNc2ncnc3scc(C4COc5ccccc5O4)c23)cc1` (stereo not given), for which the inhibition is -8.4%.
As for `COc1ccc(C(=O)/C=C/Nc2ccccn2)cc1`, the inhibition is 3.41%.
For the molecule `N#CCCN(C(=O)COC(=O)C1CCN(S(=O)(=O)c2ccccc2C(F)(F)F)CC1)c1ccccc1`, the inhibition is 0.12%.
The value for `O=C(O)c1ccc(Oc2ccc(S(=O)(=O)c3ccc(C(=O)O)c(C(=O)O)c3)cc2)cc1` was -6.88%; that for `Cc1ccc(NC(=O)C2CCN(S(=O)(=O)c3c(C)noc3/C=C/c3ccco3)CC2)nc1` was 11.6%.
For `Cc1ccc(NCC(=O)Nc2cccc(F)c2)cc1S(=O)(=O)N1CCCCCC1`, the inhibition was 15.9%.
In the case of `CC(C)(C)c1ccc(OCC(O)CSc2ncn[nH]2)cc1` (stereo not given), the inhibition is 0.7%.
`Cc1cc(Nc2ccccc2)n(C(=O)c2ccc(N)cc2)n1`: the inhibition is -71.3%.
On to `Nn1cnnc1SCC(=O)N1CCc2ccccc2C1`, for which the inhibition is 3.54%.
With `Cc1ccc(NC(=O)c2ccc(NC(=O)C3CCCCC3C(=O)O)cc2)cc1` (stereo not given), the inhibition was -56%.
For the molecule `CCOC(=O)CCC(=O)c1c(C)oc2ccc(OC)cc12`, the inhibition is 6.24%.
In the case of `CN(C)c1ccc(/C=C2\SC(=O)N(CCc3nnc(N)s3)C2=O)cc1`, the inhibition was -23.4%.
In the case of `CC(=O)Nc1ccc(Nc2nc(C)c([N+](=O)[O-])c(N(C)c3ccccc3)n2)cc1`, the inhibition is 32.4%.
On to `Cn1nnnc1Sc1ncnc2scc(-c3ccc(C#N)cc3)c12`, for which the inhibition was 12.5%.
Turning to `COC(=O)C1Cc2ccccc2CN1C(=O)CCl` (stereo not given), the inhibition was 27.7%.
